Some test systems named below: NCI-H23 lung; NCI-H226 lung; NCI-H322M lung; HOP-62 NSCLC; NCI-H460 lung; HOP-92 NSCLC; NCI-H522 lung; A549/ATCC NSCLC; 786-0 renal; COLO 205 colon; DU-145 prostate; K-562 leukemia; MALME-3M melanoma; MDA-MB-231 breast; RXF 393 renal; SF-268 CNS; SF-295 CNS; SF-539 CNS; UACC-257 melanoma; M14 melanoma.
What all share (experiment): NCI-60 one-dose screen, 48 h (100 = growth as untreated, 0 = no growth, -100 = all killed)
What all share (conditions): 10 µM unless noted

Compounds without any hit were thinned out: in the full panel of roughly 83,000, 20% have a hit.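 Compound tested at a single concentration for 48 hours in 96-well plates; a percent growth value below 10 was scored as active.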 Unmarked numbers belong to inactive results. Calls of active or inactive are those of the source.

`O=C1Nc2cc(-c3ccc(NS(=O)(=O)c4ccc([N+](=O)[O-])cc4)cc3)ccc2/C1=C/c1ccc[nH]1`: the growth in the assay on NCI-H23 lung was 3.29% (active); in the assay on NCI-H226 lung, -12.3% (active); in the assay on NCI-H322M lung, 62.2%; with HOP-62 NSCLC, 0.132% (active); with NCI-H460 lung it was 3.96% (active); in the assay with HOP-92 NSCLC, -29.9% (active). For the same molecule, the growth with NCI-H522 lung is -5.99% (active); in the assay with A549/ATCC NSCLC, -31.9% (active); in the assay with 786-0 renal it was -8.24% (active); in the assay with COLO 205 colon, -31.8% (active); in the assay with DU-145 prostate, -44.9% (active); with K-562 leukemia, 12.6%. Also, the growth in the assay with MALME-3M melanoma was -0.842% (active); with MDA-MB-231 breast it was 12.3%; in the assay with RXF 393 renal, -44.3% (active); in the assay on SF-268 CNS, 46.6%; in the assay with SF-295 CNS, -32.7% (active); in the assay on SF-539 CNS, -54.4% (active). Besides, the growth with UACC-257 melanoma is 4.04% (active); with M14 melanoma, -13.9% (active).
For the molecule `N/C(=N\c1nc2ccccc2s1)NC(=O)Nc1ccccc1F`, the growth was 19.9% with NCI-H23 lung; 46.2% with NCI-H226 lung; 54.5% with NCI-H322M lung; 0.224% (active) in the assay with HOP-62 NSCLC; 30.2% with NCI-H460 lung; 19.3% in the assay on HOP-92 NSCLC. Further, the growth with NCI-H522 lung is -45.5% (active); with A549/ATCC NSCLC, 47.5%; in the assay with 786-0 renal, 17.7%; with COLO 205 colon, -33% (active); in the assay on DU-145 prostate, 9.55% (active); in the assay with K-562 leukemia, 13.1%. The growth with MALME-3M melanoma was 33.3%; with MDA-MB-231 breast, 19.9%; in the assay on RXF 393 renal it was -1.57% (active); in the assay with SF-268 CNS, 47.2%; in the assay with SF-295 CNS it was 2.32% (active); in the assay with SF-539 CNS, -40.1% (active). For the same molecule, the results for the growth in the assay with UACC-257 melanoma and in the assay on M14 melanoma were 84.5% and 31.1%, respectively.
Consider `COc1ccc(-c2nc3ccc(-c4nnc(SCc5ccccc5)o4)cc3[nH]2)cc1`, for which the growth in the assay with NCI-H23 lung is 8.09% (active); with NCI-H226 lung it was -76.5% (active); in the assay with NCI-H322M lung, 0.722% (active); in the assay on HOP-62 NSCLC, -72.7% (active); in the assay on NCI-H460 lung, -15.7% (active); with HOP-92 NSCLC, 20.9%. Moreover, the growth was -16.2% (active) in the assay on NCI-H522 lung; -5.6% (active) with A549/ATCC NSCLC; -62.5% (active) in the assay with 786-0 renal; 44.6% with COLO 205 colon; 10.2% in the assay on DU-145 prostate; 11.2% in the assay with K-562 leukemia. Also, the growth was -74.9% (active) in the assay with MALME-3M melanoma; -67.3% (active) with MDA-MB-231 breast; -75.3% (active) in the assay with RXF 393 renal; -6.18% (active) in the assay with SF-268 CNS; -75% (active) with SF-295 CNS; -99.7% (active) with SF-539 CNS. Also, the growth in the assay on UACC-257 melanoma was 21.8%; in the assay on M14 melanoma, 5.59% (active).
For the molecule `COc1ccc(C(=O)C[n+]2cccc3c4ccccc4ccc32)cc1`, the growth is 28.4% in the assay with NCI-H23 lung; 59.1% with NCI-H226 lung; 68.8% in the assay with NCI-H322M lung; 44.2% with HOP-62 NSCLC; 19.4% in the assay with NCI-H460 lung; 12.5% in the assay with HOP-92 NSCLC. For the same molecule, the growth is 28.8% in the assay with NCI-H522 lung; 38.2% in the assay on A549/ATCC NSCLC; 66.9% in the assay with 786-0 renal; 26.5% in the assay on COLO 205 colon; 56.3% with DU-145 prostate; 16.4% with K-562 leukemia. Besides, the growth with MALME-3M melanoma is 34.3%; in the assay with MDA-MB-231 breast, 40.4%; in the assay on RXF 393 renal, 55.8%; with SF-268 CNS, 38%; with SF-295 CNS, 29.8%; in the assay on SF-539 CNS, 53.1%. Also, the growth was 15.4% with UACC-257 melanoma and 38.5% in the assay with M14 melanoma.
For the molecule `N#Cc1c(NC(=O)N2CCOCC2)n(-c2ccc(OC(F)(F)F)cc2)c2cc(F)ccc12`, the growth was 90.7% in the assay on NCI-H23 lung; 87.3% in the assay on NCI-H226 lung; 108% in the assay on NCI-H322M lung; 106% in the assay with HOP-62 NSCLC; 94.5% with NCI-H460 lung; 102% in the assay with HOP-92 NSCLC. Further, the growth with NCI-H522 lung was 78.8%; in the assay with A549/ATCC NSCLC, 86.3%; in the assay on 786-0 renal, 112%; with COLO 205 colon, 108%; in the assay with DU-145 prostate, 100%; in the assay on K-562 leukemia, 8.91% (active). Further, the growth in the assay on MALME-3M melanoma is 94.5%; in the assay with MDA-MB-231 breast it was 73.7%; with RXF 393 renal, 95.2%; in the assay with SF-268 CNS, 114%; in the assay with SF-295 CNS, 87.7%; in the assay with SF-539 CNS, 87.7%. Also, the growth with UACC-257 melanoma is 102%; in the assay with M14 melanoma, 96.7%.
Consider `COc1cncc(-c2ccc3ncnc(N4CCc5ccc(Cl)cc54)c3c2)c1`, for which the growth was 8.73% (active) with NCI-H23 lung; 31.8% in the assay with NCI-H226 lung; -2.19% (active) in the assay with NCI-H322M lung; 51.3% in the assay on HOP-62 NSCLC; 51.8% in the assay on NCI-H460 lung; -56.9% (active) in the assay on HOP-92 NSCLC. Also, the growth with NCI-H522 lung was 36.6%; in the assay on A549/ATCC NSCLC it was 29.9%; in the assay with 786-0 renal, -74.2% (active); in the assay with COLO 205 colon, 38.4%; in the assay on DU-145 prostate, 24.6%; in the assay with K-562 leukemia, 12.6%. The growth in the assay on MALME-3M melanoma was 44.2%; in the assay on MDA-MB-231 breast it was 29.4%; with RXF 393 renal, -18.1% (active); in the assay on SF-268 CNS, 46.7%; in the assay with SF-295 CNS, 20.3%; with SF-539 CNS, 33.2%. The growth in the assay with UACC-257 melanoma was 63.5%; with M14 melanoma it was -52.4% (active).
Turning to `CC1=C(C)C(=O)C(NCCN2CCOCC2)=C(Br)C1=O`, the growth in the assay with NCI-H23 lung is -0.608% (active); in the assay on NCI-H226 lung, 67.1%; with NCI-H322M lung, 91.5%; in the assay on HOP-62 NSCLC, 87.2%; with NCI-H460 lung, 98%; in the assay on HOP-92 NSCLC, 38.7%. In addition, the growth in the assay on NCI-H522 lung is -18.4% (active); with A549/ATCC NSCLC, 87.6%; in the assay with 786-0 renal it was 100%; in the assay with COLO 205 colon, 130%; in the assay with DU-145 prostate, -76.9% (active); in the assay on K-562 leukemia, 0.994% (active). For the same molecule, the growth is -69% (active) in the assay with MALME-3M melanoma; -6.27% (active) in the assay on MDA-MB-231 breast; 122% in the assay on RXF 393 renal; 63.7% in the assay with SF-268 CNS; 103% with SF-295 CNS; 32.1% with SF-539 CNS. In addition, the growth in the assay with UACC-257 melanoma is -13.3% (active); with M14 melanoma it was 37.3%.
Regarding `COC(=O)c1ccc(-c2c(-c3ccccc3)c(F)c3oc(C(=O)OC)c(N)c3c2-c2ccccc2)cc1`, the growth with NCI-H23 lung is 87%; with NCI-H226 lung, 100%; in the assay with NCI-H322M lung it was 97.1%; with HOP-62 NSCLC, 94%; in the assay on NCI-H460 lung, 99.7%; in the assay on HOP-92 NSCLC, 85.1%. In addition, the growth is 83.4% in the assay on NCI-H522 lung; 98.9% in the assay with A549/ATCC NSCLC; 103% in the assay with 786-0 renal; 99.7% with COLO 205 colon; 104% with DU-145 prostate; 85.1% in the assay with K-562 leukemia. In addition, the growth was 99.9% in the assay on MALME-3M melanoma; 99.3% with MDA-MB-231 breast; 95.6% in the assay on RXF 393 renal; 91.6% in the assay with SF-268 CNS; 89.7% with SF-295 CNS; 90% in the assay on SF-539 CNS. The growth in the assay with UACC-257 melanoma was 111%; with M14 melanoma, 98.2%.
